# PI5P4K alpha inh: qHTS for Inhibitors of phosphatidylinositol 5-phosphate 4-kinase (PI5P4K). Phosphatidylinositol 5-phosphate 4-kinase type-2 alpha (Homo sapiens), P48426. PI5P4Kalpha enzyme, ADP-Glo luminescence, 60 min; active compounds read low. max response, %. hit rate 1.2% among 330,000. AID 652105, 2013; active = max response of -50% or lower; inconclusive = between -30% and -50%; inactive = -30% or higher; also: value at the top dose of about 77 µM
#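 ADP-Glo luminescence end-point after a 60 min room-temperature kinase reaction. PI5P4Kalpha and substrate in HEPES pH 7.4 buffer with EGTA, 0.1% CHAPS and 5% DMSO; ATP at 5 microM final.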
# POLI inh: qHTS for Inhibitors of Polymerase Iota. Pol iota fluorescent replication assay, 10 min. Potency, µM (doses to about 115 µM), most hits filed as inhibitors. hit rate 1% among 390,000
#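 Fluorescent replication assay read twice, at 0 min and 10 min after adding 50 nM (final) substrate. Enzyme (10 nM) and compounds were first incubated 15 min at room temperature; enzyme-free buffer wells were negative controls.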
# POLK inh: qHTS for Inhibitors of Polymerase Kappa; purified Pol kappa, fluorescent DNA synthesis assay, 10 min; AID 588579, 2011; Potency, µM (top dose mostly 107 µM), most hits filed as inhibitors; DNA polymerase kappa (Homo sapiens), Q9UBT6; hit rate 0.53% among 400,000
#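 Pol kappa 10 nM + cpd, 15 min RT; start w/ substrate 50 nM final; fluorescence kinetic read, 0 and 10 min. Neg ctrl: buffer, no enzyme.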
# Pol eta inh: qHTS for Inhibitors of Polymerase Eta; recombinant Pol eta, fluorescent DNA replication assay; hit rate 1.2% among 390,000; Potency, µM (titrated, usually from 114 µM), usual class: inhibitors; DNA polymerase eta (Homo sapiens), Q9Y253
#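 Pol eta at 10 nM preincubated with compounds 15 min at room temperature; reaction started with fluorescent substrate (50 nM final) and read kinetically at 0 and 10 min.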
# POLB inh: qHTS Assay for Inhibitors of DNA Polymerase Beta. hit rate 1.3% among 340,000. Potency, µM (series often up to 114 µM), usual class: inhibitors. P06746. Pol beta primer extension/strand displacement, fluorescence kinetic
#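 Reaction started by 50 nM substrate onto compound-treated Pol beta (10 nM, 15 min preincubation, room temperature); plates read at 0 min and 10 min. Normalized concentration-effect data fitted by four-parameter Hill equation.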
# WRN inhibitor: qHTS for Inhibitors of WRN Helicase; Bifunctional 3'-5' exonuclease/ATP-dependent helicase WRN (Homo sapiens), Q14191; WRN helicase unwinding, fluorescent forked duplex, kinetic; Potency, µM (series often up to 114 µM), usual class: inhibitors; hit rate 0.46% among 360,000; also: nearly all actives have a fitted effect of over 55% in size
# Target sequence (Q14191 whole entry, looked up): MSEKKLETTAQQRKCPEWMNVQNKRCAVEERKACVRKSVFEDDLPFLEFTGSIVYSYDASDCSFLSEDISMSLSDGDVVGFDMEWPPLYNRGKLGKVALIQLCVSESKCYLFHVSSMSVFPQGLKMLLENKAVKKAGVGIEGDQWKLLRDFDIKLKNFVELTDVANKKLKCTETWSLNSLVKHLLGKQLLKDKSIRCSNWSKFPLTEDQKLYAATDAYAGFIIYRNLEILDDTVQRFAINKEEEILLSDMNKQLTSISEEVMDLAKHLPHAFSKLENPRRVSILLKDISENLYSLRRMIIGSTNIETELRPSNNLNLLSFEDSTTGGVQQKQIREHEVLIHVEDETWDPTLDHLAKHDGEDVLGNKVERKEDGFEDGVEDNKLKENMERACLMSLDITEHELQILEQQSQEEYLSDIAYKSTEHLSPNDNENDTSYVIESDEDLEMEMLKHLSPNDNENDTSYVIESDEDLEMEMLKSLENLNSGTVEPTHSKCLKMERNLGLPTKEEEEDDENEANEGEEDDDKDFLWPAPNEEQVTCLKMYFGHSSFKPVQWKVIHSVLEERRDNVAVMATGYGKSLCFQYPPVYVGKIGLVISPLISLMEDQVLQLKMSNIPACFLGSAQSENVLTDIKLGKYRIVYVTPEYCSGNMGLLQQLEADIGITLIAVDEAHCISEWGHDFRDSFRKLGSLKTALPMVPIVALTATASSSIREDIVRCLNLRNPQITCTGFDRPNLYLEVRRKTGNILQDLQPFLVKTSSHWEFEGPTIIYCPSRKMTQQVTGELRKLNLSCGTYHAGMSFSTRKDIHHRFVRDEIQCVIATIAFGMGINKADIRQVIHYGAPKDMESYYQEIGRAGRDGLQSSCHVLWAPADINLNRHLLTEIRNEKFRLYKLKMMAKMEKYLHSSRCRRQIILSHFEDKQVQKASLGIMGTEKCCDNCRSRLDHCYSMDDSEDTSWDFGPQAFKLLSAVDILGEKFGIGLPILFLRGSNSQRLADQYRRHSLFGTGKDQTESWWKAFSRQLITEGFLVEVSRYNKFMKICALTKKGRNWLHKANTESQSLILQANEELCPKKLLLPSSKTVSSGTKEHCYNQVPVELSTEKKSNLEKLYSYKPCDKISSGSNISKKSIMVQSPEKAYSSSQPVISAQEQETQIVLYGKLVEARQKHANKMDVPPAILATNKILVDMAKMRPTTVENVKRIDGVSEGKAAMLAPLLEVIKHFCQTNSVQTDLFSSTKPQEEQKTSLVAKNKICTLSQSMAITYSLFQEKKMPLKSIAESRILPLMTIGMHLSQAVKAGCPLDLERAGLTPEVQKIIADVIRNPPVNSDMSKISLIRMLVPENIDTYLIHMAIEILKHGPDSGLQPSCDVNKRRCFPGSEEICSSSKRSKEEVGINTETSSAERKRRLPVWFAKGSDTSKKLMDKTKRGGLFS
#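 Screening of the MLSMR collection measured strand separation of a quenched forked DNA duplex (100 nM) by 20 nM WRN with 2 mM ATP, all final. Compounds were preincubated with enzyme 15 min at room temperature.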
# A number is an active result; - = inactive; ? = inconclusive; . = no result given; ! = not confirmed by another sample; [ ] = another dose, or the depositor's remark. Shown are actives, neighbours in structure and some others; about 2.8% of the full set was active somewhere. Unless noted, calls follow the shape of the dose curve; as a rule, active = well fitted curve in the direction sought with a large enough effect; inconclusive = small, poorly fitted or top-dose-only effect, or another doubt; inactive = no such curve, though single readings can be large; an effect the other way counts as inactive or inconclusive.
SMILES,PI5P4K alpha inh,POLI inh,POLK inh,Pol eta inh,POLB inh,WRN inhibitor
Cc1ccccc1-n1c(C)n[nH]c1=S,.,?,-,-,-,-
COc1cccc(/C=N/NC(=O)c2ccc3nc[nH]c3c2)c1,-,-,-,-,?,-
COc1ccc(CNC(=O)C(=O)NCC(c2ccco2)S(=O)(=O)c2ccc(Cl)cc2)cc1 (stereo unspecified),.,-,-,-,-,.
COc1ccc(Cl)cc1C(=O)NNC(=O)C1COc2ccccc2O1 (stereo unspecified),-60.0,-,-,-,-,-
CC(=O)N1CCc2c(sc(NC(=O)CSc3ccccc3)c2-c2nc3ccccc3s2)C1,.,?,-,?,-,.
COc1ccc(OCC(=O)OCc2cc(=O)n3nc(-c4cccs4)sc3n2)cc1,.,-,-,?,?,.
COc1ccc(S(=O)(=O)N2CCOCC2)cc1NC(=O)c1cccc2c(=O)c(C)c(-c3ccccc3)oc12,-,-,-,-,-,-
COc1cc(NC(=O)C2CCN(S(=O)(=O)c3c(C)noc3/C=C/c3cccs3)CC2)cc(OC)c1,.,?,-,-,-,.
O=C(O)c1ccc(S(=O)(=O)N(CCc2ccccc2)Cc2ccc(Cl)cc2)cc1,-,-,-,-,50µM,-
COCCNC(=O)Cn1nc(-c2ccccc2F)ccc1=O,-,-,-,-,-,-
CC(Oc1ccc(F)cc1)C(=O)Nc1nc(-c2ccc(F)cc2)ns1 (stereo unspecified),.,-,-,-,-,.
CC(=O)Nc1ccc2c(c1)Cc1cc(N3C(=O)C=CC3=O)ccc1-2,?,?,-,-,.,35µM
N#CC1=C(S)N(c2ccccc2)C(c2ccc(-c3cc(Cl)ccc3Cl)o2)NC1=O (stereo unspecified),-,-,-,-,32µM,-
COc1cc(/C=c2\s/c(=C\C(=O)C(C)(C)C)[nH]c2=O)cc(OC)c1OC,-,-,-,-,-,-
O=c1cc(-c2ccsc2)oc2cc(-c3ccc4c(c3)OCO4)ccc12,-,-,-,?,.,25µM
Cc1ccc(NC(=O)CCc2nc(-c3ccccc3F)no2)c(C)c1,.,-,-,-,-,.
O=C(CCS(=O)(=O)c1ccccc1)Nc1nc2cc3c(cc2s1)OCO3,-,71µM,-,?,?,-
Cc1ccccc1OCc1nnc(SCc2cc(=O)c3cc(F)ccc3[nH]2)n1C,.,-,-,-,-,.
Cc1cc(C)c(S(=O)(=O)Nc2cc(SCC(=O)O)c(O)c3ccccc23)cc1C,-59.5,20µM,-,35.5µM,-,22.4µM
C/C=C(\C)C(=O)NCCN1C2=NC[C@@H](Cc3ccccc3)N2C[C@H]1Cc1ccc(O)cc1,-,71µM,-,-,-,-[11.6 µM]
COc1cccc(/C=N/NC(=S)Nc2cccc(C(=O)O)c2)c1O,-60,-,-,-,-,-
Cc1ccc(S(=O)(=O)NC(=O)C2(C)CCN2C(=O)C2(c3ccc(Cl)cc3)CCC2)nc1 (stereo unspecified),-,.,.,.,.,-
Cc1cc(C)nc(CCNC(=O)c2cc(COc3c(C)cccc3C)on2)n1,-,-,-,-,-,-
CC(=O)c1cccc(N2Cc3ccccc3C2=NC(=O)CCl)c1,-70,-,-,?,-,-
Cc1ccc2c(c1)C(=O)OC(C(=O)Nc1ccccc1C(=O)O)C2 (stereo unspecified),.,-,-,-,-,.
SMILES,PI5P4K alpha inh,POLI inh,POLK inh,Pol eta inh,POLB inh,WRN inhibitor
CC(=O)Nc1ccc2c(c1)Cc1ccc(Cl)cc1-2,-,79µM,-,-,.,-[11.6 µM]
CN(C)S(=O)(=O)c1cccc(NC(=O)C2Cc3ccccc3CN2C(=O)c2ccco2)c1 (stereo unspecified),?,35µM,-,?,?,-
COc1ccc(OC)c(-c2c3c([nH]c(=S)c2C#N)CCCC3)c1,-58,-,-,-,-,-
COc1ccc(NC(=O)CC(=O)Nc2ccc(OC)cc2)cc1,-,-,-,-,.,-
O=C(O)c1c2cc(Br)ccc2nc2[nH]c(=O)[nH]c(=O)c12,-,-,-,-,.,-
O=C(Cc1n[nH]c(=O)[nH]c1=O)N/N=C/c1cccc(Cl)c1,-,89µM,?,-,-,-
O=C(O)c1cc(Cl)c2c(c1)OCO2,-,?,-,22µM,?,-
COc1ccc(-c2csc(Nc3ccc(S(=O)(=O)Nc4cc(C)on4)cc3)n2)cc1C,-,-,-,89µM,?,-
O=C(Nc1cccc(C(F)(F)F)c1)c1ccc2c(c1)nnn2C1CCCC1,.,-,-,-,-,.
CN(C)C1C(=O)C(C(N)=O)C(=O)C2(O)C(=O)C3C(=O)c4c(O)ccc(Cl)c4C(O)C3CC12 (stereo unspecified),.,.,35.5µM,.,.,.
COc1cc(N2Cc3ccccc3C2)ccc1C=O,-,?,-,?,11µM,-
NC(=O)[C@@H]1CCCNc2c(I)cc([N+](=O)[O-])cc2C(=O)N[C@@H](CO)C(=O)N[C@@H](Cc2ccc(O)cc2)C(=O)N1,-,-,-,-,-,-
O=C(CN1C(=O)NC2(CCCCC2)C1=O)Nc1cccc(Cl)c1Cl,-,-,-,-,.,-
CCN(C(=O)Cn1ncc2c1-c1cc(C)ccc1OC2)c1cc(Cl)ccc1OC,.,-,-,-,-,.
COc1ccccc1NC(=O)NNC(=O)c1ccc(-c2ccccc2)cc1,-,-,-,-,-,-

# High-throughput results (PubChem BioAssay)
